Results: PubChem BioAssay AID720504 (National Center for Advancing Translational Sciences (NCATS), 2013)
About 10,000 (2.8%) of roughly 360,000 compounds were called active. Another 4% or so got no clear call; they are omitted. Calls come from the whole dose curve; as a rule, active = well fitted inhibition curve with a large enough effect; inconclusive = small, poorly fitted or top-dose-only effect; inactive = flat fitted curve, though single readings scatter. This excerpt belongs to a sample that is enriched for actives.

These compounds were tested against Serine/threonine-protein kinase PLK1 (Homo sapiens) (UniProt P53350) (assay: qHTS for Inhibitors of PLK1-PDB (polo-like kinase 1 - polo-box domain): Primary Screen). Details: Plk1 PBD binding of FITC phosphopeptide, fluorescence polarization.
% is set by controls: 0 for no effect and ±100 for the full control effect; potency is the fitted concentration of half-maximal effect.
Note: nearly all actives have a fitted effect of over 65% in size.
Throughout, for max response, negative = inhibition: series mostly up to about 57 µM.

Serine/threonine-protein kinase PLK1 (Homo sapiens), sequence (P53350 whole entry, looked up, the tested form may be a part): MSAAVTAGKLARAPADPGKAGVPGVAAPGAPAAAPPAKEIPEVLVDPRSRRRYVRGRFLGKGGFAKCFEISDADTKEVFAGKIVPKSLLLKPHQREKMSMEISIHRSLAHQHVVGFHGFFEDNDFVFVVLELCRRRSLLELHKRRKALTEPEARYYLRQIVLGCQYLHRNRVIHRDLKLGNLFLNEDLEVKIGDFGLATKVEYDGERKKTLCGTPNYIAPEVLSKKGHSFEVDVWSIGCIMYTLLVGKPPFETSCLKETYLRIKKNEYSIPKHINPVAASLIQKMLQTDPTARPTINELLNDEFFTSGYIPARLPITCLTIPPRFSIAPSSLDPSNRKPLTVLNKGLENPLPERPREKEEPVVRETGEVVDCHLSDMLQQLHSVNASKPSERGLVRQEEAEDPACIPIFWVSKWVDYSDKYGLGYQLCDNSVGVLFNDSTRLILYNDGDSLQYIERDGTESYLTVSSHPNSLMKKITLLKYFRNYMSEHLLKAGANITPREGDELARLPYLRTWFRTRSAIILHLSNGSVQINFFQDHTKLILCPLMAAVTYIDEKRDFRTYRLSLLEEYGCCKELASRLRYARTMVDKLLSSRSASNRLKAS

SMILES	Potency	max response, negative = inhibition
COc1ccccc1C1=NCc2nnc(CSC)n2-c2ccc(Cl)cc21	–	2.66% (inactive)
COC(=O)C1=C(c2ccc(Cl)c(C(F)(F)F)c2)C[C@@H]2CC[C@H]1N2C(=O)NC(C)C	–	-9.53% (inactive)
CCOc1ccc(-c2cc(C)[n+](CCN(CC)CC)c(-c3ccc(OCC)cc3)c2)cc1	–	-4.15% (inactive)
CCN(CC)C(=O)c1ccc(NC(=O)c2cc(-n3cnnc3)ccc2Cl)cc1	–	-5.96% (inactive)
COc1ccc2c(c1)NP(=S)(c1ccccc1)N2 (stereo not drawn)	3.36 µM (active)	–
O=C(O)C1CSC(c2cccnc2)N1 (stereo not drawn)	–	-10% (inactive)
O=C1NC(=O)N(Cc2ccco2)C(=O)/C1=C\c1ccc(-c2ccc(F)cc2)o1	0.423 µM (active)	–
C=CCN1C(=O)NC(=O)/C(=C/c2ccc(OCC(=O)Nc3ccc(C)cc3)cc2)C1=O	8.44 µM (active)	–
CCn1cc(CN2CCCC(C(=O)c3cccc(C(F)(F)F)c3)C2)cn1 (stereo not drawn)	–	-6.76% (inactive)
CCC1(C)CC(CCNCc2ccc(N(C)C)cc2)(c2ccc(F)cc2)CCO1 (stereo not drawn)	–	-1.51% (inactive)
COc1ccccc1CN1CCN(C(=O)Cc2ccccc2)CC1	–	3.36% (inactive)
O=C(NCC1=C(c2ccc3ccccc3c2)C[C@@H]2CC[C@H]1N2Cc1ccco1)c1cccs1	–	-9.52% (inactive)
CC(C)c1ccc(O)c(CN2CCN(c3ccccc3)CC2)c1	–	6.47% (inactive)
CC(=NCC1CCCO1)c1c(O)n(-c2ccccc2)c(=O)[nH]c1=O (stereo not drawn)	–	-9.8% (inactive)
O=C1NC(=O)C(C/C=C/c2ccccc2)C(=O)N1	–	-29.7% (inactive)
CCN(CC)C(=O)Oc1ccc(OC(=O)N(CC)CC)cc1	16.8 µM (active)	–
NCCc1c[nH]c2ccc(O)cc12	–	-10.9% (inactive)
Cc1cc(C)c2c(c1)NP(=S)(c1ccccc1)N2 (stereo not drawn)	–	-17.9% (inactive)
O=C(O)COc1ccccc1/C=C1\C(=O)NC(=O)N(CCC2=CCCCC2)C1=O	11.9 µM (active)	–
ClC(Cl)(Cl)c1ccccc1	–	-9.92% (inactive)
CCC(C)(O)C(=O)OC1C(=O)OC2CC3C(C)=CC(=O)C(O)C3(C)C3C4(O)OCC23C1C(C)C4O (stereo not drawn)	–	-4.99% (inactive)
CN1CCC(N(C)Cc2cccnc2)CC1	–	-7.61% (inactive)

SMILES	Potency	max response, negative = inhibition
COc1ccc(N2C(=O)/C(=C/c3ccco3)C(=O)NC2=S)cc1	2.67 µM (active)	–
COc1ccc(C(=O)C2CCCN(Cc3ccc(C)s3)C2)cc1OC (stereo not drawn)	–	-12.4% (inactive)
O=C1NC(=O)N(c2ccccc2)C(=O)/C1=C/c1ccc([N+](=O)[O-])s1	2.67 µM (active)	–
CC(C)c1ccc(OCC(=O)N2CCN(C)CC2)c(Br)c1	–	-13.2% (inactive)
CCOC(=O)C1CN(C)CCC1=O (stereo not drawn)	–	-5.51% (inactive)
CC/C(=N\NC(=O)c1ccccc1O)c1c(O)n(Cc2ccccc2)c(=O)[nH]c1=O	16.8 µM (active)	–
COC(=O)C1=C(c2ccc(OCc3ccccc3)cc2)C[C@@H]2CC[C@H]1N2C(=O)NCc1cccc(F)c1	–	-7.41% (inactive)
O=C1NC(=O)N(Cc2ccco2)C(=O)/C1=C\c1cccn1CCOc1ccccc1	15 µM (active)	–
CC(=O)Cc1ccc(OC(C)C)cc1	–	1.86% (inactive)
S=C(NCCc1ccccc1)N1Cc2cc(N3CCOCC3)ccc2-n2nncc2C1	–	-7.87% (inactive)
CCC(C)n1c(O)c(/C=N/Nc2nc3c(c(=O)n(C)c(=O)n3C)n2C)c(=O)[nH]c1=S (stereo not drawn)	–	-11.1% (inactive)
O=c1[nH]c2ccccc2n1C1CCN(C(c2ccccc2)c2nnnn2Cc2ccccc2)CC1 (stereo not drawn)	–	3.89% (inactive)
O=C1NCN(c2ccccc2)C12CCN(C(c1cccs1)c1nnnn1C1CCCCC1)CC2 (stereo not drawn)	–	-2.86% (inactive)
COc1ccc(CN2C(=O)NC(=O)/C(=C\c3ccc(OC)c(OC)c3OC)C2=O)cc1	7.52 µM (active)	–
OC(CNC1CCCCC1)c1ccccc1 (stereo not drawn)	–	-2.72% (inactive)
CCCCC(=O)N/N=C/c1c(O)n(CCC2=CCCCC2)c(=O)[nH]c1=O	–	-3.58% (inactive)
CCOP(=O)(OCC)C(NC(=O)c1ccc(OC)cc1)C(Cl)(Cl)Cl (stereo not drawn)	–	1.87% (inactive)
CN(C)CC1CCCCC1=O (stereo not drawn)	–	-3.76% (inactive)
CCOC(=O)C1(Cc2ccc(Cl)cc2)CCN(C(C)CCn2cccn2)CC1 (stereo not drawn)	–	-2.75% (inactive)
CCOC(=O)[C@]12Cc3ccccc3[C@H]1N(C1CCCCC1)C(=O)c1cc(OC)ccc12	10.6 µM (active)	–
COc1ccc(-n2c(O)c(C(C)=Nc3ccc4c(c3)CCC4)c(=O)[nH]c2=O)cc1	–	2.28% (inactive)
